Data published in PubChem BioAssay.
Results filed as inconclusive are left out. Activity calls are given as the source filed them.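 The calls were made as follows, unless noted: active = normalized viability below 100% at a tested concentration; inactive = the rest.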

Tests used:
[1] = viability loss in pontine glioma line – cell-based, SU-DIPG-XVII, MIPE5.0, CellTiter-Glo, qHTS, dose response (AID 1347060; cut-off not given, nearly all actives have AC50 up to about 26 µM;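 as to AC50: cells exposed to compound for 48 hours before viability readout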); conditions: CellTiter-Glo ATP luminescence
[2] = viability loss in pontine glioma line – cell-based, SU-DIPG-XIII, MIPE4.0, CellTiter-Glo, qHTS, dose response (AID 1347061; cut-off not given, nearly all actives have AC50 up to about 37 µM;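 also: cells exposed to compound for 48 hours before readout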); conditions: CellTiter-Glo ATP luminescence
[3] = viability loss in pontine glioma line – cell-based, JHH-DIPG-1, MIPE4.0, CellTiter-Glo, qHTS, dose response (AID 1347062; cut-off not given, nearly all actives have AC50 up to about 27 µM;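 as to AC50: cells exposed to compound for two days before readout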); conditions: JHH-DIPG-1 viability, CellTiter-Glo ATP luminescence
[4] = viability loss in pontine glioma line – cell-based, SU-DIPG-IV, MIPE4.0, CellTiter-Glo, qHTS, dose response (AID 1347063; cut-off not given, nearly all actives have AC50 up to about 30 µM;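 also: compound exposure lasted 48 hours before the viability readout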); conditions: CellTiter-Glo ATP luminescence
[5] = viability loss in pontine glioma line – cell-based, SU-DIPG-XIII, MIPE5.0, CellTiter-Glo, qHTS, dose response (AID 1347064; cut-off not given, nearly all actives have AC50 up to about 23 µM;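 as to AC50: cells exposed to compound for 48 hours before the viability read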); conditions: CellTiter-Glo ATP luminescence
[6] = viability loss in pontine glioma line – cell-based, SU-DIPG-XXV, MIPE5.0, CellTiter-Glo, qHTS, dose response (AID 1347065; cut-off not given, nearly all actives have AC50 up to about 26 µM;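 also: cells exposed to compound for 48 hours before ATP readout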); conditions: CellTiter-Glo ATP luminescence
[7] = growth inhibition of DIPG cells – cell-based, MIPE4.0 library, CellTiter-Glo luminescence, qHTS (AID 1347066; cut-off not given, nearly all actives have AC50 up to about 30 µM;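 also: cells exposed to compound for 48 hours before readout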); conditions: SU-DIPG-VI viability, CellTiter-Glo ATP luminescence
[8] = JHH-DIPG-1 glioma cell viability, MIPE5.0 library, CellTiter-Glo luminescence, qHTS (AID 1347067; cut-off not given, nearly all actives have AC50 up to about 26 µM;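 also: cells exposed to compound for 48 hours before readout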); conditions: JHH-DIPG-1 glioma viability, CellTiter-Glo ATP luminescence
[9] = growth inhibition of DIPG cells – cell-based, MIPE5.0 library, qHTS (AID 1347068; cut-off not given, nearly all actives have IC50 up to about 30 µM;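 as to IC50: cells exposed to compound for 48 hours before viability readout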); conditions: SU-DIPG-XXV viability
[10] = viability loss with induced miR-34 in A549 – imaging, A549 dox-inducible miR-34, nuclei and caspase counts, primary screen (AID 1347080;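 active = compounds whose cell count with miR-34 switched on is under 0.7 times the count with it off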); conditions: A549 miR-34 inducible, Hoechst nuclei count, 48 h
[11] = MELAS cybrid and Rieske KO viability enhancers – cell-based, MELAS cybrids, Rieske KO mouse fibroblasts, CellTiter-Glo, primary screen (AID 1508586;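 active = mean z-score across replicates of 1.96 or higher in either the MELAS or the Rieske mutant cell line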;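 also: z relative to plate mean and SD of compound and empty wells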); conditions: low glucose
[12] = compounds altering HSF1 focus formation in cells – imaging, Selleck Cancer Library (AID 1347162; in the data active = plate-normalised HSF1 focus index below about 0.46); conditions: human cells, HSF1 nuclear foci imaging, at 10 µM; SSMD: measured here: HSF1 foci SSMD mean; cell count: measured here: cell number; plate-normalised HSF1 focus index: stronger effect = lower value
[13] = drug combination growth inhibition, ovarian cancer – cell-based, oncology-focused library, rucaparib conditional, profiling panel (AID 1508598); conditions: patient-derived ovarian cancer cells, CellTiter-Glo viability, 144 h, stronger effect = lower value
[14] = stronger effect = lower value, cell number ratio, induced over uninduced
[15] = measured here: relative caspase fold change +Dox/-Dox
[16] = measured here: total cells with miR-34 induction, stronger effect = lower value
[17] = measured here: total cells without miR-34 induction
[18] = MELAS cybrid survival, CellTiter-Glo 48 h, stronger effect = higher value
[19] = Rieske KO mouse fibroblast survival, CellTiter-Glo 72 h

O=C(c1ccc(C(=O)N2CCC(N3CCCC3)CC2)c(Nc2ccccc2)c1)N1CCC(N2CCCC2)CC1
8000: cell count [10, 16]
1.63: fold change [10, 15]
inactive: outcome [1] | outcome [2] | outcome [3] | outcome [4] | outcome [5] | outcome [6] | outcome [7] | outcome [8] | outcome [9] | fold change [10, 14] 0.897 | z-score [11, 18] -0.111
-0.294: z-score [11, 19]
8920: cell count [10, 17]

CC1(C)CC(=O)c2c(C(F)(F)F)nn(-c3ccc(C(N)=O)c(NC4CCC(O)CC4)c3)c2C1 (centres undefined)
-1.99: z-score [11, 19]
active: AC50 [1] 0.118 µM | AC50 [2] 0.469 µM | AC50 [3] 0.166 µM | AC50 [4] 0.132 µM | AC50 [5] 0.148 µM | AC50 [6] 0.105 µM | AC50 [7] 0.148 µM | AC50 [8] 0.118 µM | IC50 [9] 0.186 µM | z-score [11, 18] 2.87
3040: cell count [10, 16]
0.783: fold change [10, 15]
inactive: fold change [10, 14] 0.978
3110: cell count [10, 17]

CCC[C@H](NC(=O)/C(C#N)=C/c1cccc(Br)n1)c1ccccc1
active: AC50 [1] 3.32 µM | AC50 [2] 26.4 µM | AC50 [3] 3.32 µM | AC50 [4] 2.35 µM | AC50 [5] 3.32 µM | AC50 [6] 2.63 µM | AC50 [7] 9.35 µM | AC50 [8] 4.68 µM | IC50 [9] 16.6 µM | plate-normalised HSF1 focus index [12] 0.0433 | viability ([13]; at 0.000305 µM, OCI-P5x cells, with rucaparib 20 µM, 100% = cells with rucaparib alone) 94.8% | viability ([13]; at 0.00122 µM, OCI-P5x cells, with rucaparib 20 µM, 100% = cells with rucaparib alone) 95.1% | viability ([13]; at 0.00488 µM, OCI-P5x cells, with rucaparib 20 µM, 100% = cells with rucaparib alone) 98.7% | viability ([13]; at 1.25 µM, OCI-P5x cells, with rucaparib 20 µM, 100% = cells with rucaparib alone) 46.8% | viability ([13]; at 5 µM, OCI-C5x cells, with rucaparib 10 µM, 100% = cells with rucaparib alone) 8.18% | viability ([13]; at 5 µM, OCI-P5x cells, with rucaparib 20 µM, 100% = cells with rucaparib alone) 2.03% | viability ([13]; at 5 µM, OCI-P5x cells, without rucaparib) 8.95%
-18.6: SSMD [12]
6540: cell count [12]
inactive: viability ([13]; at 0.000305 µM, OCI-C5x cells, with rucaparib 10 µM, 100% = cells with rucaparib alone) 119% | viability ([13]; at 0.000305 µM, OCI-C5x cells, without rucaparib) 122% | viability ([13]; at 0.000305 µM, OCI-P5x cells, without rucaparib) 113% | viability ([13]; at 0.00122 µM, OCI-C5x cells, with rucaparib 10 µM, 100% = cells with rucaparib alone) 114% | viability ([13]; at 0.00122 µM, OCI-C5x cells, without rucaparib) 137% | viability ([13]; at 0.00122 µM, OCI-P5x cells, without rucaparib) 111% | viability ([13]; at 0.00488 µM, OCI-C5x cells, with rucaparib 10 µM, 100% = cells with rucaparib alone) 121% | viability ([13]; at 0.00488 µM, OCI-C5x cells, without rucaparib) 137% | viability ([13]; at 0.00488 µM, OCI-P5x cells, without rucaparib) 114% | viability ([13]; at 0.0195 µM, OCI-C5x cells, with rucaparib 10 µM, 100% = cells with rucaparib alone) 111% | viability ([13]; at 0.0195 µM, OCI-C5x cells, without rucaparib) 135% | viability ([13]; at 0.0195 µM, OCI-P5x cells, with rucaparib 20 µM, 100% = cells with rucaparib alone) 104% | viability ([13]; at 0.0195 µM, OCI-P5x cells, without rucaparib) 110% | viability ([13]; at 0.0781 µM, OCI-C5x cells, with rucaparib 10 µM, 100% = cells with rucaparib alone) 108% | viability ([13]; at 0.0781 µM, OCI-C5x cells, without rucaparib) 128% | viability ([13]; at 0.0781 µM, OCI-P5x cells, with rucaparib 20 µM, 100% = cells with rucaparib alone) 104% | viability ([13]; at 0.0781 µM, OCI-P5x cells, without rucaparib) 128% | viability ([13]; at 0.313 µM, OCI-C5x cells, with rucaparib 10 µM, 100% = cells with rucaparib alone) 126% | viability ([13]; at 0.313 µM, OCI-C5x cells, without rucaparib) 134% | viability ([13]; at 0.313 µM, OCI-P5x cells, with rucaparib 20 µM, 100% = cells with rucaparib alone) 102% | viability ([13]; at 0.313 µM, OCI-P5x cells, without rucaparib) 123% | viability ([13]; at 1.25 µM, OCI-C5x cells, with rucaparib 10 µM, 100% = cells with rucaparib alone) 106% | viability ([13]; at 1.25 µM, OCI-C5x cells, without rucaparib) 141% | viability ([13]; at 1.25 µM, OCI-P5x cells, without rucaparib) 111% | viability ([13]; at 5 µM, OCI-C5x cells, without rucaparib) 102%
